Compounds without any hit were thinned out: in the full panel of roughly 83,000, 20% have a hit.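 Activity criterion: percent growth below 10, measured after cells in 96-well plates were exposed to a single compound concentration for 48 hours.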 Unmarked numbers belong to inactive results.

The assay deals with HOP-92 NSCLC. Kind of assay: NCI-60 one-dose screen, 48 h (100 = growth as untreated, 0 = no growth, -100 = all killed). The note with it: 10 µM unless noted.
For the compound `CCCSC1=NC2C(N(CC)C(=O)N2CC)N1/N=C/C=C/c1ccccc1[N+](=O)[O-]` (centres undefined), the growth is 102%.

With `COC(=O)C1=Nc2ccc(F)cc2/C1=C/c1sc(=S)[nH]c1O`, the growth is 22.9%. For the compound `O=C1c2cc(Br)ccc2Oc2cc([N+](=O)[O-])ccc2N1c1ccc(I)cc1F`, the growth is 101%. The result for `COc1cccc(-c2nn(C)c3sc(C(=O)NCCN4CCN(c5ccccc5F)CC4)cc23)c1` reads 14.9%; that for `O=S(=O)(c1ccccc1)n1cc2c(c1-c1ccccc1)CCc1sc(Nc3ccccc3)nc1-2`, 86.6%; that for `CN1CCN(Cc2ccc(NC(=O)c3cncc(C#Cc4nc(N)nc5[nH]ncc45)c3)cc2C(F)(F)F)CC1`, 77.8%. As to `Clc1ccc(-c2nnc(COc3ccc(C4=NNC(c5ccco5)C4)cc3)o2)cc1` (centres undefined), the growth was 76.8%.

As to `CC(=O)c1ccc(Cc2ccc(C(C)=O)s2)s1`, the growth was 102%. As to `CCOC(=O)c1cnc2ccc(Cl)cc2c1NCCCN(C)C`, the growth was 41.1%.

As for `CCN1C(=O)N(CC)C2C1NN=c1s/c(=C3\C(=O)N(CC(C)(C)C)c4ccccc43)c(=O)n12` (centres undefined), the growth was 78.6%. The result for `CC(=O)c1ccc2oc(=O)n(Cc3ccc(C#N)cc3)c(=O)c2c1` reads 95.2%; that for `O=C1/C(=C/c2cccc(O)c2)COc2ccc(O)cc21`, 104%. On to `O=C(Nc1nc2c(s1)CCc1c-2c(Br)n(Cc2ccccc2)c1Br)c1ccccc1`, for which the growth is 31.2%. `Nc1n[nH]c2ccc([C@@H]3Nc4ccc5[nH]ncc5c4[C@H]4[C@H]5CCC(C5)[C@H]43)cc12`: the growth is 33.7%.
